pPAFAH FP inh: inhibitors of human plasma PAF acetylhydrolase (pPAFAH). 330,000 tested, 1.5% active. Q13093. inhibition, % at 3.39 µM. recombinant pPAFAH, FP-rhodamine probe fluorescence polarization;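 active means inhibition above the mean inhibition across the screen plus 3 SD, cut at about 25% in these data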;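 further: inhibitors block binding of the rhodamine activity-based probe so polarization drops; 0% = enzyme with DMSO and 100% = wells lacking pPAFAH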
Target sequence (Q13093 whole entry, looked up): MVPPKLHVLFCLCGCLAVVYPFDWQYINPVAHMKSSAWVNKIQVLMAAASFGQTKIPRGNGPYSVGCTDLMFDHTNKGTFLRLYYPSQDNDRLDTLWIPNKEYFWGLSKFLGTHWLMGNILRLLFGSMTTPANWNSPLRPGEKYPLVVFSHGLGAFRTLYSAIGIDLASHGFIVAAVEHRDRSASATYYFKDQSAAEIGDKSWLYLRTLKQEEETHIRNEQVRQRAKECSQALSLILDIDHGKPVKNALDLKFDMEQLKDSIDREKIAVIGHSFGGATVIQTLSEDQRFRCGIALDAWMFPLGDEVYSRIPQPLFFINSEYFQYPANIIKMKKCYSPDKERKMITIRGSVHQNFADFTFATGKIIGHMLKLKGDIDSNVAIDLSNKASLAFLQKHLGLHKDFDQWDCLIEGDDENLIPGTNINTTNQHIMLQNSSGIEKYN
PfM18AAP inh-1: blocks P. falciparum M18 aspartyl aminopeptidase. recombinant PfM18AAP, H-Glu-NHMec fluorogenic cleavage. inhibition, % at 7.35 µM. 290,000 tested, 1.2% active;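 active means inhibition above the campaign mean inhibition over all tested compounds plus 3 SD, cut at about 28% in these data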;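 further: 0% = plate median of test compound wells and 100% = 2 mM ZnCl2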
PAFAH1B3 inh: blocks human PAF acetylhydrolase 1B catalytic subunit 3 | recombinant PAFAH1B3, FP-rhodamine probe, fluorescence polarization | Q15102 | inhibition, % at 3.39 µM | 340,000 tested, 0.28% active | AID 492972;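 active means inhibition above the screen-wide average of all tested compounds plus 3 SD, cut at about 25% in these data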;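 further: 0% = enzyme with DMSO only and 100% = wells lacking PAFAH1B3 protein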
DSG3 Ab inh: blocks pemphigus antibody binding to human desmoglein-3; P32926; DSG3-coupled beads, scFv-anti-DSG3-GFP binding, flow cytometry; hits give low values; binding (percent of control), % at 10 µM; 310,000 tested, 0.48% active; AID 588358;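 active means binding more than 3 SD below its plate's average and above zero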;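 further: hits lower antibody fragment binding to DSG3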
PAFAH2 FP inh: inhibitors of human PAFAH2 | recombinant PAFAH2, FP-rhodamine activity probe, fluorescence polarization | inhibition, % at 3.39 µM | 340,000 tested, 0.99% active;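 active means inhibition above the mean over all tested compounds plus 3 SD, cut at about 30% in these data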;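 further: inhibitors block probe labeling of enzyme so polarization drops; 0% = enzyme with DMSO and 100% = wells lacking PAFAH2 protein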
PAFAH1B2 FP inh: blocks human PAF acetylhydrolase 1b catalytic subunit 2; P68402; recombinant PAFAH1B2, FP-rhodamine activity probe, fluorescence polarization; inhibition, % at 3.39 µM; 340,000 tested, 1.2% active; AID 492953;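 active means inhibition above the mean of all tested compounds plus 3 SD, cut at about 24% in these data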;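 further: 0% = enzyme with DMSO and 100% = wells lacking PAFAH1B2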
Target sequence (P68402 whole entry, looked up): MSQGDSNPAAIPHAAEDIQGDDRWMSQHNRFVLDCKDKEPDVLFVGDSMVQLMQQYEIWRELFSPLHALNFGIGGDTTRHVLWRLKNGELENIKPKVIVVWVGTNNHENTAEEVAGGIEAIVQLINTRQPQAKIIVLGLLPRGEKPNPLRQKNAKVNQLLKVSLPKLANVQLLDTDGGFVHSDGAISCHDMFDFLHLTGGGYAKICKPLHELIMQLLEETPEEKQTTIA
PfM18AAP inh-2: confirmation of Plasmodium falciparum M18 aspartyl aminopeptidase inhibitors. shares compounds with PfM18AAP inh-1. recombinant PfM18AAP, H-Glu-NHMec fluorogenic cleavage. inhibition, % at 7.35 µM. 2,400 tested, 28% active;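 active means mean inhibition over replicate wells above the hit cutoff set for the earlier primary screen, cut at about 29% in these data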;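 further: 0% = median of test compound wells and 100% = 2 mM ZnCl2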
CTSL1 confirm: counter-screen for PFM18AAP inhibitors: confirmation of human cathepsin L inhibitors; inhibition, % at 5.96 µM; purified cathepsin L1, Z-Leu-Arg-MCA fluorescence; shares compounds with PfM18AAP inh-1; 2,400 tested, under 10 active; AID 2178;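 active means average inhibition across replicates above the hit cutoff set in the earlier primary screen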;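 further: 0% = median of test compound wells and 100% = Z-Phe-Ala-diazomethylketone 1 µM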
pPAFAH FP conf: pPAFAH (human) inhibition, confirmed; shares compounds with pPAFAH FP inh; recombinant pPAFAH, FP-Rh probe fluorescence polarization; inhibition, % at 3.39 µM; 2,300 tested, 72% active; AID 463230;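 active means mean inhibition of the triplicate above the hit cutoff set for the earlier primary screen, cut at about 25% in these data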;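 further: 0% = enzyme with DMSO and 100% = wells lacking pPAFAH enzyme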
The depositor's hits bear a star. Compounds with a hit are over-represented: about 3.8% of the library has one in this group of screens.

`O=C(COc1ccccc1C(=O)N/N=C\c1ccc(O)c(O)c1)N/N=C/c1ccc(O)c(O)c1` gave pPAFAH FP inh 61.8*, PfM18AAP inh-1 75.8*, PAFAH1B3 inh -0.1, DSG3 Ab inh 108.0, PAFAH2 FP inh 42.0*, PAFAH1B2 FP inh 11.6, PfM18AAP inh-2 74.0*, CTSL1 confirm -0.1 and pPAFAH FP conf 80.4*.
CN(CC(=O)Nc1ccc(C(N)=O)cc1)CC(=O)Nc1ccccc1Br was read as pPAFAH FP inh 58.8*, PfM18AAP inh-1 -5.3, PAFAH1B3 inh 7.4, DSG3 Ab inh 87.8, PAFAH2 FP inh -8.0, PAFAH1B2 FP inh -1.6 and pPAFAH FP conf 3.6.
`COc1ccccc1-n1c(SCC(=O)Nc2ccccc2C)nc(O)cc1=O` gave pPAFAH FP inh 81.1*, PfM18AAP inh-1 6.3, PAFAH1B3 inh 3.5, DSG3 Ab inh 108.9, PAFAH2 FP inh 1.6, PAFAH1B2 FP inh 1.7 and pPAFAH FP conf 5.5.
For COc1ccccc1C(CC(=O)O)NS(=O)(=O)c1ccc2c(c1)N(C(C)=O)CC(C)O2 (configuration not stated) the results were pPAFAH FP inh 0.8, PfM18AAP inh-1 -4.1, PAFAH1B3 inh 8.9, PAFAH2 FP inh 4.0 and PAFAH1B2 FP inh -1.6.
Screening Cc1cccc(NS(=O)(=O)c2ccc3c(c2)oc(=O)n3C)c1C returned PfM18AAP inh-1 0.3, PAFAH1B3 inh 2.2, DSG3 Ab inh 98.4, PAFAH2 FP inh -1.8 and PAFAH1B2 FP inh -0.3.
O=C(CCNS(=O)(=O)c1ccc(OC(F)(F)F)cc1)Nc1cccc(S(=O)(=O)N2CCCC2)c1 was read as PAFAH1B3 inh 3.2, DSG3 Ab inh 103.1, PAFAH2 FP inh 5.1 and PAFAH1B2 FP inh 3.6.
Screening COc1ccc(/C=N\Nc2ccccn2)c(OC)c1 returned PfM18AAP inh-1 5.3, PAFAH1B3 inh 10.5, DSG3 Ab inh 102.1, PAFAH2 FP inh 7.0 and PAFAH1B2 FP inh 2.7.
C[C@H](CO)N1C[C@H](C)[C@@H](CN(C)C(=O)Nc2ccc(C(F)(F)F)cc2)Oc2ccc(NS(=O)(=O)c3ccccc3)cc2C1=O was read as pPAFAH FP inh 76.4*, PAFAH1B3 inh 0.1, DSG3 Ab inh 98.9, PAFAH2 FP inh 1.6, PAFAH1B2 FP inh 4.3 and pPAFAH FP conf 68.4*.
Screening CN(C)S(=O)(=O)c1ccc(C(=O)OCc2nnc(-c3ccccc3)o2)cc1 returned pPAFAH FP inh 0.1, PfM18AAP inh-1 -4.4, PAFAH1B3 inh 3.2, DSG3 Ab inh 100.6, PAFAH2 FP inh 4.4 and PAFAH1B2 FP inh 4.2.
For COc1cc(/C=N/NC(=O)C(N)=O)ccc1OCC(=O)N1C(C)CCCC1C (configuration not stated) the results were pPAFAH FP inh 5.4, PfM18AAP inh-1 -2.2, PAFAH1B3 inh 5.7, DSG3 Ab inh 109.7, PAFAH2 FP inh -0.9 and PAFAH1B2 FP inh -2.0.
Screening CCOc1ccccc1N(CC(=O)N1CCN(Cc2ccccc2)CC1)S(=O)(=O)c1ccccc1 returned DSG3 Ab inh 98.9.
Cc1ccc(/C=N/Nc2cc(C)nc(NCc3ccccc3)n2)cc1 was read as pPAFAH FP inh -6.9, PfM18AAP inh-1 -0.1, PAFAH1B3 inh 8.0, PAFAH2 FP inh 5.0 and PAFAH1B2 FP inh 7.6.
Clc1ccc(C=NN2CCCCCC2)cc1Cl was read as PAFAH1B3 inh 6.4, DSG3 Ab inh 123.0, PAFAH2 FP inh -10.1 and PAFAH1B2 FP inh 4.0.
O=C(OCC(=O)c1ccc(Cl)s1)c1ccccn1 was read as pPAFAH FP inh 5.6, PfM18AAP inh-1 1.8, PAFAH1B3 inh 3.0, DSG3 Ab inh 84.6, PAFAH2 FP inh -0.4 and PAFAH1B2 FP inh -2.4.
CN(C)S(=O)(=O)N1CCN(Cc2ccccc2)CC1 was read as pPAFAH FP inh 0.8, PfM18AAP inh-1 9.0, PAFAH1B3 inh 1.6, DSG3 Ab inh 108.4, PAFAH2 FP inh 10.8 and PAFAH1B2 FP inh -1.5.
Screening COC(=O)c1ccc(-n2c(C)cc(/C=N/Nc3nc(C)cc(=O)[nH]3)c2C)cc1 returned pPAFAH FP inh 66.5*, PfM18AAP inh-1 11.7, PAFAH1B3 inh 7.0, DSG3 Ab inh 106.1, PAFAH2 FP inh 4.3, PAFAH1B2 FP inh 0.8 and pPAFAH FP conf 89.3*.
CCCc1cc(=O)n2[nH]c(C)c(-c3ccccc3)c2n1 was read as pPAFAH FP inh 2.1, PfM18AAP inh-1 1.4, PAFAH1B3 inh 8.4, DSG3 Ab inh 100.9, PAFAH2 FP inh -2.1 and PAFAH1B2 FP inh 0.4.
Screening Oc1ccc(/C=N/Nc2cc(N3CCCC3)nc(N3CCCC3)n2)cc1O returned pPAFAH FP inh 55.8*, PfM18AAP inh-1 40.4*, PAFAH1B3 inh 19.6, DSG3 Ab inh 112.4, PAFAH2 FP inh 9.5, PAFAH1B2 FP inh -2.4, PfM18AAP inh-2 26.5, CTSL1 confirm 3.6 and pPAFAH FP conf 28.3*.
Screening O=C(NC1CCCC1)c1ccc2nc[nH]c2c1 returned pPAFAH FP inh 7.8, PfM18AAP inh-1 -0.6, PAFAH1B3 inh 0.8, DSG3 Ab inh 108.4, PAFAH2 FP inh 5.6 and PAFAH1B2 FP inh -2.6.
For CC(=O)Cc1nsc(NC(=O)c2ccc(COc3ccccc3Cl)o2)n1 the results were pPAFAH FP inh -4.5, PfM18AAP inh-1 -3.6, PAFAH1B3 inh 1.4, DSG3 Ab inh 99.5, PAFAH2 FP inh -0.3 and PAFAH1B2 FP inh 5.8.
COc1ccc2oc(C(=O)OCC(=O)N(C)C3CCCCC3)c(C)c2c1 was read as pPAFAH FP inh 1.9, PAFAH1B3 inh 4.4, DSG3 Ab inh 121.5, PAFAH2 FP inh 23.9 and PAFAH1B2 FP inh 1.0.
Cc1cc(SCC(=O)c2ccc(O)c(O)c2)nc2ccccc12 was read as pPAFAH FP inh 41.6*, PfM18AAP inh-1 46.3*, PAFAH1B3 inh 13.2, DSG3 Ab inh 112.3, PAFAH2 FP inh 30.8*, PAFAH1B2 FP inh 2.4, PfM18AAP inh-2 21.2, CTSL1 confirm 2.9 and pPAFAH FP conf 94.5*.
`CCCCN(C(=O)COC(=O)c1sccc1C)c1c(N)n(CCC)c(=O)[nH]c1=O` gave DSG3 Ab inh 103.8.

Assay outcomes deposited in PubChem BioAssay by several laboratories.
